We go through 30 molecules from the supplement of paper PMC10369915.

This assay concerns the target SHP2 N-SH2 domain T42A. The assay can be described thus: log2 enrichment relative to wild-type ITIM peptide; higher = stronger binding.
Take VFSVDYSELDF [PD-1 ITIM pTyr223 peptide variant G224S]: the log2 enrichment is 0.528.
The molecule VFSVDYGELDA [PD-1 ITIM pTyr223 peptide variant F228A] had a log2 enrichment of -1.56.
Molecule GFSVDYGELDF [PD-1 ITIM pTyr223 peptide variant V218G] showed a log2 enrichment of 0.152.
Molecule VFSVAYGELDF [PD-1 ITIM pTyr223 peptide variant D222A] showed a log2 enrichment of 1.52.
The same measure for VFGVDYGELDF [PD-1 ITIM pTyr223 peptide variant S220G]: -0.124; for VTSVDYGELDF [PD-1 ITIM pTyr223 peptide variant F219T]: 0.41; for VFAVDYGELDF [PD-1 ITIM pTyr223 peptide variant S220A]: -0.133.
Take VFSVDYGALDF [PD-1 ITIM pTyr223 peptide variant E225A]: the log2 enrichment was -0.501.
In turn, VGSVDYGELDF [PD-1 ITIM pTyr223 peptide variant F219G] gave a log2 enrichment of 0.639.
For VFSTDYGELDF [PD-1 ITIM pTyr223 peptide variant V221T], the log2 enrichment is -0.962.
For the molecule AFSVDYGELDF [PD-1 ITIM pTyr223 peptide variant V218A], the log2 enrichment was 0.0307.
Under VFSVDYGELDS [PD-1 ITIM pTyr223 peptide variant F228S] stands -1.4; under VFSVDYAELDF [PD-1 ITIM pTyr223 peptide variant G224A], 1; under VFSVDYGEADF [PD-1 ITIM pTyr223 peptide variant L226A], -1.51.
SFSVDYGELDF [PD-1 ITIM pTyr223 peptide variant V218S] gave a log2 enrichment of 0.0685.
VFSVDYTELDF [PD-1 ITIM pTyr223 peptide variant G224T] returned a log2 enrichment of 0.883.
VFSVDYGSLDF [PD-1 ITIM pTyr223 peptide variant E225S]: the log2 enrichment was -0.714.
VFSVDYGETDF [PD-1 ITIM pTyr223 peptide variant L226T] gave a log2 enrichment of -1.57.
As to VFSVDYGGLDF [PD-1 ITIM pTyr223 peptide variant E225G], the log2 enrichment was -1.11.
The molecule VFSVTYGELDF [PD-1 ITIM pTyr223 peptide variant D222T] yielded a log2 enrichment of 0.636.
In the case of VFCVDYGELDF [PD-1 ITIM pTyr223 peptide variant S220C], the log2 enrichment is -0.382.
As to VFSVDYGELGF [PD-1 ITIM pTyr223 peptide variant D227G], the log2 enrichment was -1.31.
VFSADYGELDF [PD-1 ITIM pTyr223 peptide variant V221A] showed a log2 enrichment of -1.17.
Under VFSVDYGELTF [PD-1 ITIM pTyr223 peptide variant D227T] stands -0.714.
The same measure for VFSVDYGESDF [PD-1 ITIM pTyr223 peptide variant L226S]: -1.51.
As to VFSCDYGELDF [PD-1 ITIM pTyr223 peptide variant V221C], the log2 enrichment is -0.523.
With VCSVDYGELDF [PD-1 ITIM pTyr223 peptide variant F219C], the log2 enrichment was -0.255.
On to VFTVDYGELDF [PD-1 ITIM pTyr223 peptide variant S220T], for which the log2 enrichment came to 0.338.
As for TFSVDYGELDF [PD-1 ITIM pTyr223 peptide variant V218T], the log2 enrichment is -0.0485.
Molecule VFSVDYGELDG [PD-1 ITIM pTyr223 peptide variant F228G] yielded a log2 enrichment of -1.54.
